Measured values: PubChem BioAssay (EPA / NIEHS)
Active and inactive are the calls of the source. The calls were made as follows: active = hit-call score of the fitted dose curve at least 0.9, where 1 is the maximum; inconclusive = response in the unintended direction; inactive = score below 0.9.

Tested on: Thyroperoxidase (TPO), gene 54314
Assay: CCTE_Simmons_AUR_rTPO: CCTE's Amplex UltraRed Assay for Thyroperoxidase (TPO) Inhibition, Simmons Lab (AID 2283662);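 as to AC50: potency for loss of signal meaning inhibition of peroxidase activity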
Description: CCTE_Simmons_AUR_rTPO is a biochemical, single-readout assay that uses microsomes from rat thyroid gland in a tissue-based cell-free assay. Measurements were taken 0.5 hour after chemical dosing in a 384-well plate.CCTE_Simmons_AUR_rTPO is the assay component measured from the CCTE_Simmons_AUR_rTPO assay. It is designed to make measurements of thyroperoxidase (TPO) activity as detected with fluorescence intensity signals using the Amplex UltraRed technology as a form of enzyme activity reporter.Data from the assay component CCTE_Simmons_AUR_rTPO was analyzed at the endpoint, CCTE_Simmons_AUR_rTPO, in the positive analysis fitting direction relative to DMSO as the negative control and baseline of activity. Using a type of enzyme reporter, the Amplex UltraRed assay, loss-of-signal activity can be used to understand decreased peroxidase activity in the presence of excess […]. To generalize the intended target to other relatable targets, this assay endpoint is annotated to the oxidoreductase intended target family, where the subfamily is peroxidase.
As described previously (Paul et al., 2014), the AUR substrate was repurposed to detect peroxidase (ie, TPO) activity in the presence of excess H2O2 for the AUR-TPO assay. The reaction profile for the 384-well format AUR-TPO assay is scaled to an 80 ul assay volume containing 25 uM AUR, 300 uM H2O2, and 5 ug microsomal protein in 200 mM phosphate buffer. The assay concentration of thyroid microsomal protein was approximately […]. First, rat microsomes containing TPO and diluent 200mM potassium phosphate buffer were added to opaque, black 384-well plates (Greiner, BioExpress; Kaysville, Utah) using an automated liquid handler (BioTek MicroFlo; Winooski, Vermont) with a plastic 5 ul tubing cassette. Similarly, AUR was added next by automated liquid handling. Test compounds were administered using a HDRT as described earlier to achieve a 0.5% final DMSO concentration. Finally, H2O2 (300 uM, final concentration) was then added by the BioTek MicroFlo to initiate the reaction. Microplates were incubated at 37C in the dark for 30min. Plates were then shaken on a fluorescence plate reader (FLUOStar Optima, BMG LabTech; GmbH, Germany), and endpoint fluorescence (top read) was measured using 10 flashes per well at 544/590nm excitation/emission. Three biological replicates of technical singles were run for every chemical concentration tested. A titrated range of MMI served as a positive control for TPO inhibition on each plate of the AUR-TPO screening campaign. Test chemicals were administered as a titrated series of 8 concentrations from 5 nM up to 87.5 uM [final] for 30 minutes prior to single endpoint detection. Dimethylsulfoxide [DMSO] was used as the vehicle control. Methimazole [MMI] was used as the positive control and was administered as a titrated series of 8 concentrations from 1 nM up to 271 uM [final].

| SMILES | AC50 | outcome |
| --- | --- | --- |
| CCCCCCCCCC[N+](C)(CCCCCCCCCC)CCC[Si](OC)(OC)OC | 48.9 µM (active) |  |
| Nc1ccc(C(=O)O)cc1 | 3.19 µM (active) |  |
| CCCCCCCCCCCCc1ccc(O)cc1 | 26.2 µM (active) |  |
| CCCCC1C(=O)N(c2ccccc2)N(c2ccccc2)C1=O | 39.6 µM (active) |  |
| COC(=O)c1ccccc1C |  | inactive |
| CC1=NN(c2ccc(S(=O)(=O)O)cc2)C(=O)C1N=Nc1ccccc1 (configuration not stated) |  | inactive |
| N#Cc1ccc(C(c2ccc(C#N)cc2)n2cncn2)cc1 |  | inactive |
| COc1ccc(-c2coc3cc(O)cc(O)c3c2=O)cc1 | 21.4 µM (active) |  |
| COc1ccc(C(=O)c2ccccc2)c(O)c1 |  | inactive |
| C/C=C/C=C/CCCCCCCO | 25.8 µM (active) |  |
| O=c1c(O)c(-c2ccc(O)cc2O)oc2cc(O)cc(O)c12 | 0.337 µM (active) |  |
| c1ccc(Nc2cccc3ccccc23)cc1 | 5.32 µM (active) |  |
| CC(C)c1ccc(O)c(C(C)C)c1 | 29.7 µM (active) |  |
| CC(C)(c1ccccc1)c1ccc(Nc2ccc(C(C)(C)c3ccccc3)cc2)cc1 | 33.8 µM (active) |  |
| CC(CCC(=O)O)(c1ccc(O)cc1)c1ccc(O)cc1 | 18.3 µM (active) |  |
| O=S(=O)(O)c1ccc(N=Nc2c(O)ccc3ccccc23)cc1 |  | inactive |
| O=C(O)c1cc(O)c2ccccc2c1O | 30.7 µM (active) |  |
| CCCCCCCOC(=O)c1ccc(O)cc1 | 52.6 µM (active) |  |
| CCCCC/C=C\C/C=C\CCCCCCCC(=O)O | 43.8 µM (active) |  |
| CCc1occc(=O)c1O | 31 µM (active) |  |
| CCCCCCOc1ccc(N)cc1 | 0.494 µM (active) |  |
| CN(C)c1ccc2nc3ccc(=[N+](C)C)cc-3sc2c1 | 34 µM (active) |  |
